Assay results published in PubChem BioAssay (Tox21).
Results filed as inconclusive are left out. Active and inactive are the calls of the source. Unless noted, calls come from the whole dose curve; as a rule, active = well fitted curve in the direction sought with a large enough effect in the repeat runs; inconclusive = weak or mixed curves; inactive = no such curve, though single readings can be large; an effect the other way counts as inactive or inconclusive.

Columns and labels:
[1] = qHTS RealTime-Glo MT Cell Viability Assay in HEK293 cells - 0 hour (AID 1224880); conditions: RealTime-Glo luminescence; series mostly up to 76.8 µM; note: top concentration of the series differs between compounds; nearly all actives have a fitted effect of over 45% in size
How it was run: (§1)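 Viable HEK293 cells reduce a cell-permeant prosubstrate; the product diffuses out and is consumed by NanoLuc in the medium to give light. Compounds went in after a 5 h incubation and plates were read over the treatment course.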

[2] = A CellTox Green Cytotoxicity Assay to monitor cytotoxicity in HEK293 cells - 32 hour (AID 1224881); conditions: CellTox Green fluorescence; series mostly up to 76.8 µM; note: nearly all actives have a fitted effect of over 40% in size
How it was run: (§2)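 Fluorescence intensity, read at 0, 8, 16, 24, 32 and 40 h of compound treatment, reflected dye binding to DNA of dead HEK293 cells; compounds (23 nL, DMSO) were added 5 h after plating cells with reagent.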

[3] = A CellTox Green Cytotoxicity Assay to monitor cytotoxicity in HepG2 cells - 0 hour (AID 1224882); conditions: CellTox Green fluorescence; series mostly up to 76.8 µM; note: nearly all actives have a fitted effect of over 35% in size
How it was run: (§3)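 Using 1536-well format, dye-containing HepG2 suspension was seeded, allowed 5 h at 37 C/5% CO2, dosed by pintool with compounds, positive and negative controls, and imaged for fluorescence across 40 h.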

[4] = A CellTox Green Cytotoxicity Assay to monitor cytotoxicity in HepG2 cells - 32 hour (AID 1224883); conditions: CellTox Green fluorescence; series mostly up to 76.8 µM; note: nearly all actives have a fitted effect of over 50% in size
How it was run: as §3

[5] = A CellTox Green Cytotoxicity Assay to monitor cytotoxicity in HEK293 cells - 8 hour (AID 1224884); conditions: CellTox Green fluorescence; series mostly up to 76.8 µM; note: nearly all actives have a fitted effect of over 35% in size
How it was run: as §2

[6] = qHTS RealTime-Glo MT Cell Viability Assay in HepG2 cells - 16 hour (AID 1224885); conditions: RealTime-Glo luminescence; series mostly up to 76.8 µM; note: nearly all actives have a fitted effect of over 50% in size
How it was run: (§4)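 Tox21 10K library screened in qHTS format on HepG2 cells carrying RealTime-Glo reagents. Compounds were added after a 5 h preincubation, and the luminescent signal from continuous culture was measured repeatedly during 40 h treatment.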

[7] = qHTS RealTime-Glo MT Cell Viability Assay in HEK293 cells - 24 hour (AID 1224886); conditions: RealTime-Glo luminescence; series mostly up to 76.8 µM; note: top concentration of the series differs between compounds; nearly all actives have a fitted effect of over 50% in size
How it was run: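 Luminescence generated by NanoLuc from substrate produced by living HEK293 cells served as the viability signal. Each value reflects the reading at its stated time point during continuous 40 h compound exposure at 37 C.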

[8] = qHTS RealTime-Glo MT Cell Viability Assay in HEK293 cells - 8 hour (AID 1224887); conditions: RealTime-Glo luminescence; series mostly up to 76.8 µM; note: top concentration of the series differs between compounds; nearly all actives have a fitted effect of over 50% in size
How it was run: as §1

[9] = A CellTox Green Cytotoxicity Assay to monitor cytotoxicity in HEK293 cells - 16 hour (AID 1224888); conditions: CellTox Green fluorescence; series mostly up to 76.8 µM; note: nearly all actives have a fitted effect of over 35% in size
How it was run: as §2

[10] = qHTS RealTime-Glo MT Cell Viability Assay in HepG2 cells - 0 hour (AID 1224889); conditions: RealTime-Glo luminescence; series mostly up to 76.8 µM; note: nearly all actives have a fitted effect of over 50% in size
How it was run: as §4

[11] = A CellTox Green Cytotoxicity Assay to monitor cytotoxicity in HepG2 cells - 8 hour (AID 1224890); conditions: CellTox Green fluorescence; series mostly up to 76.8 µM; note: nearly all actives have a fitted effect of over 45% in size
How it was run: as §3

[12] = qHTS assay to identify small molecule antagonists of the estrogen receptor alpha (ER-alpha) signaling pathway using the BG1 cell line in the presence of 0.1 nM 17-beta-estradiol - cell viability counter screen (AID 1259241); conditions: VM7Luc4E2 (BG1) viability, CellTiter-Fluor protease, 22 h, 0.1 nM estradiol agonist added; series mostly up to 92.4 µM; note: nearly all actives have a fitted effect of over 40% in size
How it was run: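 Measures cytotoxicity alongside the ER-alpha antagonist readout: VM7Luc4E2 cells, charcoal-stripped serum, 0.1 nM 17beta-estradiol final, 22 hr compound incubation at 37C, CellTiter-Fluor fluorescence.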

[13] = qHTS assay to identify small molecule antagonists of the androgen receptor (AR) signaling pathway using the MDA cell line in the presence of 0.5 nM R1881 - cell viability counter screen (AID 1259242); conditions: MDA-kb2 viability, CellTiter-Fluor protease fluorescence, 16 h; series mostly up to 92.4 µM; note: nearly all actives have a fitted effect of over 45% in size
How it was run: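 Viability of MDA-kb2 cells was multiplexed with the luciferase AR readout; after 16 hr with compounds and R1881 at 0.5 nM final, CellTiter-Fluor fluorescence was recorded.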

[14] = molecular target: Estrogen receptor (Homo sapiens) (UniProt P03372); test: qHTS assay to identify small molecule antagonists of the estrogen receptor alpha (ER-alpha) signaling pathway using the BG1 cell line in the presence of 0.1 nM 17-beta-estradiol (AID 1259244); conditions: VM7Luc4E2 (BG1) ERE-luciferase, antagonist mode, 0.1 nM E2, 22 h; series mostly up to 92.4 µM; note: nearly all actives have a fitted effect of over 50% in size
Sequence of Estrogen receptor (Homo sapiens) (P03372 whole entry, looked up): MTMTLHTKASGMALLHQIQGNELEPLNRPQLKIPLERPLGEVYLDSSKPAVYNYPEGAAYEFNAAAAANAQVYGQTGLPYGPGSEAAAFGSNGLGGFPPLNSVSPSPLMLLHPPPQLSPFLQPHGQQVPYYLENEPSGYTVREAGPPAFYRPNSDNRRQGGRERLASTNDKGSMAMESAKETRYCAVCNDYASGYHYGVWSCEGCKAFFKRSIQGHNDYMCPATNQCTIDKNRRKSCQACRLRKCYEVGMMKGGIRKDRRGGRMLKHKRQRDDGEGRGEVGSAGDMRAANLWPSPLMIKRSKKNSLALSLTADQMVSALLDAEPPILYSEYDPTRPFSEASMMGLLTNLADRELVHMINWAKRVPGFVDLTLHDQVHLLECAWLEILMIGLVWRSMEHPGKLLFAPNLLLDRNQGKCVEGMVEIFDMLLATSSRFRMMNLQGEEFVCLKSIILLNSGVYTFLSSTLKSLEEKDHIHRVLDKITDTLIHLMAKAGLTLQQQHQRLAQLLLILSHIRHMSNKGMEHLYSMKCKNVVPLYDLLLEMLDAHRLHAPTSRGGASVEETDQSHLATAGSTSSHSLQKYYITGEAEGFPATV
How it was run: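 Estradiol at 0.1 nM (final) stimulates the endogenous ER-alpha of VM7Luc4E2 cells carrying an ERE-driven luciferase; compounds are co-incubated 22 h at 37C and luciferase output quantified by luminescence.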

[15] = qHTS assay to identify small molecule HDAC inhibitors (AID 1259364); conditions: HCT-116 HDAC-Glo I/II luminescence, 2 h; series mostly up to 92.4 µM;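 note: wild-type HCT-116 cells with endogenous class I/II HDAC activity; top concentration of the series differs between compounds; nearly all actives have a fitted effect of over 45% in size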
How it was run: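 Read-out: luminescence of HDAC-Glo I/II reagent, 30 min RT, reflecting class I/II deacetylase activity in whole HCT-116 cells pre-exposed 2 h to DMSO-dissolved compounds.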

[16] = qHTS assay to identify small molecule HDAC inhibitors - cell viability counter screen (AID 1259365); conditions: HCT-116 viability, CellTiter-Glo ATP luminescence, 2 h; series mostly up to 92.4 µM; note: nearly all actives have a fitted effect of over 50% in size
How it was run: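 Following a 2hr exposure of overnight-plated wild-type HCT-116 cells to DMSO-delivered compounds, CellTiter-Glo was added and luminescence recorded after 30min at room temperature.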

[17] = qHTS assay to identify small molecule agonists of the sonic hedgehog signaling (Shh) pathway - cell viability counter screen (AID 1259366); conditions: NIH/3T3 Gli1-Luc viability, CellTiter-Fluor, 24 h; series mostly up to 92.4 µM; note: nearly all actives have a fitted effect of over 50% in size
How it was run: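 After a 4hr attachment at 37C, NIH/3T3 cells bearing an integrated Gli1-driven luciferase reporter were dosed with compounds. Treatment lasted 24hr, with the final hour including CellTiter-Fluor for a fluorescence viability measurement.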

[18] = molecular target: Androgen receptor (Homo sapiens) (UniProt P10275); test: qHTS assay to identify small molecule antagonists of the androgen receptor (AR) signaling pathway using the MDA cell line in the presence of 0.5 nM R1881 (AID 1259243); conditions: MDA-kb2 MMTV-luciferase, R1881 0.5 nM, 16 h; series mostly up to 92.4 µM; note: nearly all actives have a fitted effect of over 50% in size
Sequence of Androgen receptor (Homo sapiens) (P10275 whole entry, looked up): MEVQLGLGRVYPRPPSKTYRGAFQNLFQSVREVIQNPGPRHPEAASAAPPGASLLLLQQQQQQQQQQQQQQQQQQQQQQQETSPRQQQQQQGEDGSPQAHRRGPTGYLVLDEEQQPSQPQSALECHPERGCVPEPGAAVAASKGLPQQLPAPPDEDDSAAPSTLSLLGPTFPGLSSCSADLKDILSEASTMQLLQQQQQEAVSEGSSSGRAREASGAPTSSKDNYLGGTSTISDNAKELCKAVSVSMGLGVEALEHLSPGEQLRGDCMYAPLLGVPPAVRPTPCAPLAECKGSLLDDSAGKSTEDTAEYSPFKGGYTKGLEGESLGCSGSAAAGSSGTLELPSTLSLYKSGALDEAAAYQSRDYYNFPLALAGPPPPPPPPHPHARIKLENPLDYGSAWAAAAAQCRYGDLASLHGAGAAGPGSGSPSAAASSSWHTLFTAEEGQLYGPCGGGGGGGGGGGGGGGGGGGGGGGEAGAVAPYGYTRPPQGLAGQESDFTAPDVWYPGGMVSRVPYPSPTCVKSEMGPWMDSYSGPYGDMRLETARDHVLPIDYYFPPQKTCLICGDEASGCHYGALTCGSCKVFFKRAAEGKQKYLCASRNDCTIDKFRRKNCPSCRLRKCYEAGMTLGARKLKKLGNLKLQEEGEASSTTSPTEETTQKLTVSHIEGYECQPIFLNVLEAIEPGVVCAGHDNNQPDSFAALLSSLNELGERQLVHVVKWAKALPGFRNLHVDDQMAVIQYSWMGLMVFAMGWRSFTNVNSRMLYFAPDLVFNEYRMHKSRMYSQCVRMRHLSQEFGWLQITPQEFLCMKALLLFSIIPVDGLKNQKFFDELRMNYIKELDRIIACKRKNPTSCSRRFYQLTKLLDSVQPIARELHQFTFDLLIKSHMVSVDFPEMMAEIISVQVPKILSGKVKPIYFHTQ
How it was run: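 Reporter cells cultured without CO2 receive test chemicals, then 0.5 nM R1881 final; after 16 hr at 37C, ONE-Glo is added and light output recorded.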

[19] = qHTS assay to identify small molecule antagonists of the sonic hedgehog signaling (Shh) pathway - cell viability counter screen (AID 1259367); conditions: NIH/3T3 Gli1-Luc viability, CellTiter-Fluor, 24 h; series mostly up to 92.4 µM; note: nearly all actives have a fitted effect of over 55% in size
How it was run: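 NIH/3T3-derived Gli1-Luc reporter cells (2,000 per well) rested 4 hr at 37 C, then received DMSO compounds plus conditioned medium. After 23 hr of treatment, CellTiter-Fluor was added for 1 hr at 37C and fluorescence read.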

[20] = qHTS assay to identify small molecule phospholipidosis (PLD) inducers (AID 1259344; active = well fitted curve in the direction sought with a large enough effect; an effect the other way counts as inactive or inconclusive); conditions: HepG2 phospholipidosis, LipidTOX Red imaging, 24 h; series mostly up to 38.3 µM
How it was run: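 HepG2 cells on collagen I, attached 4 h at 37 C, were co-treated with compound and LipidTOX Red dye for 24 h at 37 C, then fixed with paraformaldehyde plus Hoechst 33342 and imaged by high-content microscopy for phospholipid accumulation.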

Measured: Potency

C/C(=N\NC(=O)Nc1cc(F)cc(F)c1)c1ncccc1C(=O)O
not listed: [18] | [19] | [20]
inactive: all other assays above

CCCOc1nn(C(=O)NS(=O)(=O)c2ccccc2C(=O)OC)c(=O)n1C
not listed: [9] | [14] | [19] | [20]
inactive: all other assays above

CCC(C)C(C)(COC(N)=O)COC(N)=O (stereo unspecified)
not listed: [9] | [18] | [20]
inactive: all other assays above

O=S1(=O)OCCO1
not listed: [14] | [20]
inactive: all other assays above

CCNc1nc(NCC)nc(SC)n1
not listed: [18] | [19] | [20]
inactive: all other assays above

CCC1(c2cccc(O)c2)CCCCN(C)C1 (stereo unspecified)
not listed: [14] | [18] | [19]
inactive: all other assays above

CC(C)(N)Cc1ccccc1Cl
not listed: [14] | [20]
inactive: all other assays above

NCC1(CC(=O)O)CCCCC1
not listed: [14] | [18]
inactive: all other assays above

CCOC(=O)C(SP(=S)(OC)OC)c1ccccc1 (stereo unspecified)
not listed: [10] | [14] | [18] | [20]
inactive: all other assays above

C#CCOC(=O)/C=C(C)/C=C/CC(C)CCCC(C)C (stereo unspecified)
not listed: [18] | [20]
inactive: all other assays above

CN1C(=O)COc2c(C(=O)NC3CN4CCC3CC4)cc(Cl)cc21 (stereo unspecified)
not listed: [18]
inactive: all other assays above

CCN(CC)C1CCCCC1
not listed: [17] | [20]
inactive: all other assays above

ClCOCCl
not listed: [18] | [20]
inactive: all other assays above

CCOC(=O)CCl
not listed: [18] | [20]
inactive: all other assays above

CNC(=O)Oc1ccccc1C(C)C
not listed: [20]
inactive: all other assays above

c1cncc([C@@H]2CCCCN2)c1
not listed: [11] | [18] | [20]
inactive: all other assays above
